The values that follow come from PubChem BioAssay AID651599 (National Center for Advancing Translational Sciences (NCATS), 2012).

Results filed as inconclusive are left out. A call without a number means that no potency is given here. The source made the active and inactive calls. The call rests on the fitted dose curve; in most records, active means well fitted inhibition curve with a large enough effect; inconclusive means small, poorly fitted or top-dose-only effect; inactive means no such curve, though single readings can be large or run the other way.

Sequence of Tumor susceptibility gene 101 protein (Homo sapiens) (Q99816 whole entry, looked up, the tested form may be a part): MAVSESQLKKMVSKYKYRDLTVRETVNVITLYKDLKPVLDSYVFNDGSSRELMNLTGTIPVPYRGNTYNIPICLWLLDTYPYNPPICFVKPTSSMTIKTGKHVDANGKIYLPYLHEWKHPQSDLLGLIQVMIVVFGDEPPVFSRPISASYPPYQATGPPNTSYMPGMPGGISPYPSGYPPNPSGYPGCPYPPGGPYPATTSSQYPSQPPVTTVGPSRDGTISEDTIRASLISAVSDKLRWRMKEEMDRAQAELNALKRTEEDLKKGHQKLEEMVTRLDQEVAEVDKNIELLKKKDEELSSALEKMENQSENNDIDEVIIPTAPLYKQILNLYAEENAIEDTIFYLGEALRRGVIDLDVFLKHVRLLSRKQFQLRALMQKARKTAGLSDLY

The target of the assay is Tumor susceptibility gene 101 protein (Homo sapiens) (UniProt Q99816). Briefly: qHTS Assay for Iinhibitors of HIV-1 Budding by Blocking the Interaction of PTAP/TSG101: Hit Validation in TR assay. The conditions noted are these: Tsg101 binding domain + Texas Red-labeled PTAP peptide, fluorescence polarization, 20 min; series mostly up to 57.5 µM. In short, it runs like this:
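Texas Red-PTAP peptide (50 nM) binding to Tsg101 binding domain (10 uM), both final, in pH 7.5 HEPES buffer, read as polarization after 20 min at room temperature; compounds pinned before peptide addition.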
(qHTS replaces the single test concentration by a dilution series.)
Take `O=C(NCc1cc(C(F)(F)F)ccc1Cl)c1cccc2c1C(=O)c1ccc(N3CCC(Cc4ccccc4)CC3)cc1S2(=O)=O`: the Potency result was “inactive”.

As to `COc1cccc2c1C(=O)c1c(O)c3c(c(O)c1C2=O)CC(O)(C(C)=O)CC3OC1CC(N(C)C)C(O)C(C)O1` (stereo unspecified), the Potency result was “inactive”.

On to `O=[N+]([O-])c1ccc(Sc2cccc[n+]2[O-])c2nonc12`, for which the Potency entry is “inactive”.

On to `CCOC(=O)c1cnc2ccc(OC)cc2c1Nc1ccc(N2CCN(C)CC2)cc1`, for which the Potency result was “inactive”.

Consider `Cc1cccc(N=Nc2c(O)[nH]c3ccc(F)cc23)c1`, for which the Potency entry was “inactive”.

Take `Cc1ccc(CNC(=O)C2CCCN(S(=O)(=O)c3c(C)[nH]c(=O)[nH]c3=O)C2)cc1` (stereo unspecified): the Potency entry is “inactive”.

As for `Oc1ccc2ccccc2c1N=Nc1nccs1`, the Potency entry is “inactive”.

With `N=C1CCC(=N)c2c1c(O)c1ccccc1c2O`, the Potency entry was “inactive”.

With `Nc1c(C(=O)C2CC2)sc2nc(-c3ccccc3)cc(C(F)(F)F)c12`, the Potency entry is “inactive”.

Regarding `O=C(c1ccccc1)[C@@H]1[C@@H]2C(=O)N(c3ccc(F)cc3)C(=O)[C@@H]2C2CCCN21` (stereo partly specified), the Potency entry is “inactive”.

Turning to `Cc1c(C(=O)Nc2cccc(C(F)(F)F)c2)sc2nc3n(c(=O)c12)CCCC3`, the Potency entry is “inactive”.

For the molecule `CC(C)c1nnc(N2C(=O)C(O)=C(C(=O)c3cccs3)C2c2ccccc2)s1` (stereo unspecified), the Potency entry is “inactive”.

Consider `CCCCCOc1ccc(/C=c2\sc3nc(=O)c(-c4ccccc4)nn3c2=O)cc1OC`, for which the Potency entry was “inactive”.

For the molecule `O=C1c2cccc3c(O)ccc(c23)C(=O)N1c1ccc(Cl)cc1`, the Potency entry is “inactive”.

As for `Cc1ccc(OC(=O)c2ccc3nc(C)sc3c2)cc1`, the Potency result was “inactive”.

For `COc1ccc(NC(=O)c2cccc(-c3ccc(O)cc3)c2)cn1`, the Potency entry is “inactive”.
